# Source: the supplement of paper PMC11417369
# ± gives the standard deviation of the averaged measurements. The full ranking holds about 25,000 sequences; the median of “ln(normalized median fluorescence intensity)” is about 7.9, and the highest 2% start at about 11. The entries come from a sample that favours the highest values as a whole.
# Tested on: PfAP2-I AP2 domain 3 (GST-tagged)
# Experiment: gcPBM binding intensity (ln(normalized median fluorescence intensity)); higher = stronger DNA binding
# Procedure, shortened: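 Using an Agilent 4 × 180k array, primer-extended double-stranded 36-bp intergenic genomic probes and negative controls were exposed for 1 h to GST-fused P. falciparum DNA-binding domains expressed in E. coli. Binding was carried out in 1× PBS with 1% milk, 0.2 mg/ml BSA, 0.5% salmon testes DNA and 0.03% Triton X-100, and protein was detected with Alexa488 anti-GST antibody and a 488 nm scan. Binding intensity is the highest Masliner-normalised natural-log median intensity across replicate spots of either probe orientation.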
row,Sequence,gcPBM binding intensity (ln)
1,AAAAATAGAATAAATACACACCCGTGTAACGGATTT [CACACA_site3372],7.29 ± 0.93
2,TTTTGTTATAAATAATGTACATATTTATTTAAAATT [XGTACX_site6610],7.69 ± 0.38
3,GGGAATATAAGTACACGATAATATGTGATAAGGTCT [CACACA_negctrl_site1502],8.28 ± 0.86
4,AAAATTTAATATAATGCACACATAAAAAAAAAATCA [CACACA_site7882],11.2 ± 0.76
5,ATATATATATATATATGTACATATTATTATTTTGAT [XGTACX_site4752],9.22 ± 0.49
6,ACTTAGGAAATAAAACGTACATTAAATATATACATA [XGTACX_site2990],7.84 ± 0.35
7,TTATTATAATCATTAGTGCATATATTATTTTTATAT,9.795 ± 0.049
8,ATAAAACGTACAATGGTGCATATAAATAATATATAT [GTGCAC_site9960],11 ± 0.52
9,TTATATGCACTTTTTGCACACGTATGAATAACAAAA [CACACA_site1811],10.8 ± 0.86
10,TTAAAAAATAACAAGGTGCAAATAGGTTTATAAAAT,10.84 ± 0.064
11,ATAAATATTATTTTACGTACATATTTATGAAGTATT [XGTACX_site8746],7.92 ± 0.29
12,ACAAAAAAAAACGTGGTGCATTAATAATATTGTATA [GTGCAC_site9469],11.7 ± 0.3
13,TTCATATTCGATAAAGTGCATTAATTTTATTTATCA,11.3 ± 0.73
14,ATCTGTCGACAGGACAGTACACAGTAGCCAGTAACT [XGTACX_site2001],7.63 ± 0.76
15,TAAATTAATAAACAAGTGCATATATATATATATATA,10 ± 0.49
16,GTTTATATGTTCATAGTGCATATATGTTGATTTATT,10.2 ± 0.33
17,TAATAATATAAATATGCACACAAATTATTACCCAAA [CACACA_site8805],8.97 ± 0.47
18,TTTCTCCATATTAAAGTGCATTAATAACAAAAATAA [GTGCAC_site9934],11.4 ± 0.81
19,AACTATTTTATTATATGTACTTACGAATTTATAAAA [XGTACX_site5262],7.87 ± 0.35
20,GTATATAATATTAGTGCACACACAAAAATGTACTAA [CACACA_site8112],11.4 ± 0.55
21,TATTAATAATTAAGTTGTACATTAATTAATATACTG [XGTACX_site6994],7.46 ± 0.41
22,AAATATATGTTATATGTGCACTTTTTTTTTTTTTTT [GTGCAC_site9667],10.21 ± 0.035
23,TGCATTATTTACAAGGTGCGTTACAAATGTGTAACA [GTGCAC_site9442],11.3 ± 0.88
24,TGGTTATTTATCTTTATTATAAATATTTACAAATAA [CACACA_negctrl_site1773],7.61 ± 0.38
25,ACATATAAATATTGTGTGCACACACATAATATATAT,10.2 ± 0.18

row,Sequence,gcPBM binding intensity (ln)
1,ACATATTTCCAATAATGTACATACAAAATAAGAATG [XGTACX_site2659],7.82 ± 0.58
2,GTTTCCTTAATATTCACACACATATATATAATATAT [CACACA_site1856],8.22 ± 0.54
3,TTTTCTTTTTGTTCGTGTACACACATGAAATTTATA [XGTACX_site3301],8.78 ± 0.68
4,AAAATTATTTAGTAAGTGCAAAAAAAAAAAAAAAAA,10.1 ± 0.23
5,AAAAACAAAATTTGGAGTACAGTTATAATATTATTA [XGTACX_site5245],8 ± 0.24
6,TATATAATAATTTAGAGTACTGATAAAATATTCCAT [XGTACX_site6200],7.55 ± 0.47
7,TAGGAAAAAAATACAGTGCAATTTTTATATAAATAA [GTGCAC_site9979],8.62 ± 0.5
8,TTATATAAAGAATGTACACACAGAAATGCACAGACA [CACACA_site5288],9.43 ± 0.29
9,TATATAATAAGAAAATATGTGCGTAGTTCAGCAAAA [XGTACX_negctrl_site304],8.26 ± 0.74
10,TACATATTGATATATACACACAAAAAAATAAATTCT [CACACA_site6198],7.61 ± 0.54
11,TTTGTTATATTTAATACACACATATTATAAACACAT [CACACA_site7703],8.07 ± 0.34
12,AATAAATAAATAAGTACACACATATAAATATAAATA [CACACA_site6271],7.91 ± 0.25
13,TGAAATTTTATTAATGTGCACATATATTTATTGTTC,9.77 ± 0.26
14,AAAAAAAAAAAAAAAAGTACATGAAAAAAAGAAGAA [XGTACX_site8384],8.7 ± 0.27
15,TAATATATAACGTGCACACACACATTTACGTATGAA [CACACA_site1832],10.86 ± 0.064
16,TATATTTATTATAACACACACATATAAATATTATAG [CACACA_site6726],7.95 ± 0.48
17,TAAATATTTTTAGATGCATGCAATAATTACCCAAAG [TGCATGCA_site636],8.15 ± 0.78
18,ATATAAAATACATGGGTGCAATATATTAAACAAATA [GTGCAC_site9421],11.2 ± 0.48
19,TATTACAAATATGGCACACATATATATATATATATT [CACACA_site3268],8.69 ± 0.2
20,TTAAAGCACCCATGCACACACACAAAGGAAAAGAAA [CACACA_site233],11.1 ± 0.93
21,ACATATATTTTTTTTTGTACATATAAATATATATAT [XGTACX_site6491],8.7 ± 0.39
22,AATATAAATAATTATACACACTTAATATATATATAC [CACACA_site5533],7.9 ± 0.33
23,GAAAATATTATAGCACCACACACTTATTTTATATAT [CACACA_site2265],10.5 ± 0.71
24,AAAATAAACTATAGTACACACTTATTATTATGAAAT [CACACA_site5488],7.92 ± 0.3
25,AATATAAACACAAACACACACATATATATATATATA [CACACA_site4307],9.49 ± 0.45
